Measurements published in PubChem BioAssay AID1159580 (chemical genetic matrix, 2015).
Among all 5,500 compounds or so, about 2,000 (36%) were called active. Not shown: some 18% with an inconclusive outcome. No stated cut-off is given here; in the data, active means normalized growth mostly below about 0.91 (no sharp cut-off); inconclusive means no clear call, values can overlap the other calls; inactive means mostly above about 0.92. The list shows a part of the results.

Test: chemical genetic growth profiling, strain panel (AID 1159580);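 further: tested at 20 µM; growth read once vehicle control cultures reached saturation at 30 °C; 1 = growth at the plate median or of vehicle wells; lower values mean less growth of the strain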
Settings: S. cerevisiae deletion strains, growth OD

Measured: normalized growth

NC1(C(=O)O)CCc2cc(C(=O)O)ccc21 (stereo not drawn)
inactive: locus YAL040C, strain CLN3, hits give low values 0.959 | locus YER002W, strain NOP16, hits give low values 0.997 | locus YGR078C, strain PAC10, hits give low values 1.01 | locus YNL128W, strain TEP1, hits give low values 0.997 | locus YNL175C, strain NOP13, hits give low values 0.988 | locus YNL197C, strain WHI3, hits give low values 0.998 | locus YNL224C, strain SQS1, hits give low values 1.01 | locus YOR083W, strain WHI5 (second series), hits give low values 0.993
